PubChem BioAssay (NCATS)
Results filed as inconclusive are left out. Active and inactive are the calls of the source. Unless noted, the call rests on the fitted dose curve; in most records, active means well fitted curve in the direction sought with a large enough effect; inconclusive means small, poorly fitted or top-dose-only effect, or another doubt; inactive means no such curve, though single readings can be large; an effect the other way counts as inactive or inconclusive.

Assays:
[1] = target: Lysosomal acid glucosylceramidase (Homo sapiens) (UniProt P04062); test: Glucocerebrosidase-p2 (AID 348; in the data active means potency below about 10 µM; further: potency means the concentration at half of the fitted maximal effect); conditions: purified GBA, blue fluorogenic substrate, 40 min
Method in brief: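 Compounds titrated from 0.6 nM upwards against 0.2 nM enzyme in pH 5.9 citric acid/KH2PO4, taurocholate, tween-20; blue fluorogenic substrate 80 uM, 40 min room temperature, stopped and read Ex 365/Em 440 for AC50.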

[2] = AP1 Signaling Pathway (AID 357; active means well fitted curve in either direction with a large enough effect, not every such curve was filed as active;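 further: ME-180 reporter cells stimulated with EGF at its EC50 level; on the % scale 0 is the no-effect control and ±100 the full control effect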); conditions: ME-180 AP-1-bla reporter, EGF-induced, beta-lactamase ratio, 5 h; at 7.69 µM (top of the series) unless noted
Method in brief: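 Modulation of EGF-driven AP-1 transcription was assessed with a beta-lactamase reporter in ME-180 cells. Compound and EC50 EGF were co-incubated 5 hours at 37 °C before 2.5-hour CCF4 loading at room temperature and dual-emission reading.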

[3] = Stat Signaling Pathway (AID 446; active means well fitted curve in either direction with a large enough effect, not every such curve was filed as active;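 further: ME-180 cervical cancer cells given 40 pM IL-6 alongside compound; SIE-controlled beta-lactamase reporter measured as 460/530 nm FRET emission ratio; on the % scale 0 is the no-effect control and ±100 the full control effect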); conditions: ME-180 SIE beta-lactamase reporter, IL-6 stimulated, 5 h; at 7.69 µM (top of the series) unless noted
Method in brief: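 ME-180 SIE-bla cells; overnight plating; cpd + IL-6 40 pM, 5 h, 37 C; LiveBLAzer 2.5 h RT; 460/530 nm emission ratio. Normalized to 300 pM IL-6 and 125 nM JAK inhibitor controls.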

[4] = target: Glucocorticoid receptor (Homo sapiens) (UniProt P04150); test: GR-GFP Redistribution (AID 450;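 active means compounds whose dose series gives a full or clear partial fitted curve of increased nuclear translocation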; further: potency means the concentration at half of the fitted maximal effect); conditions: U2OS GR-GFP nuclear translocation, laser cytometry, 2 h
[5] = target: Glucocorticoid receptor (Homo sapiens) (UniProt P04150); test: GR-EFC Redistribution (AID 451; calls by dose curve; further: potency means the concentration at half of the fitted maximal effect); conditions: CHO-K1 GR-EFC translocation, beta-gal luminescence, 2 h
Method in brief: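 CHO-K1 cells stably expressing nuclear-localized β-gal enzyme acceptor and GR fused C-terminally to the enzyme donor fragment; ligand-driven nuclear translocation restores β-gal by complementation. Compounds titrated up to 46 uM final, 2 h at 37 °C; luminescence read.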

[6] = target: Mitogen-activated protein kinase 10 (Mus musculus) (UniProt Q61831); test: JNK3 AlphaScreen Assay (AID 530; active means well fitted curve in either direction with a large enough effect, not every such curve was filed as active;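 further: kinase came from lysate of stimulated human HepG2 cells; signal reports phosphorylation of biotinylated GST-cJun 1-79 at Ser73 with 10 µM ATP; on the % scale 0 is the no-effect control and ±100 the full control effect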); conditions: JNK3 lysate, c-Jun phosphorylation; series mostly up to 57.1 µM
Method in brief: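 JNK3 came from HepG2 lysates pre-activated with IL-1beta and TNF-alpha and phosphorylated biotinylated GST-cJun (1-79) at 10 uM ATP, pH 7.6, room temperature. Compounds were titrated. AlphaScreen signal used anti-phospho-cJun (Ser73) antibody.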

[7] = target: 3',5'-cyclic-AMP phosphodiesterase 4B (Homo sapiens) (UniProt Q07343); test: qHTS Assay for Inhibitors of PDE-IV (AID 607; active means well fitted activation curve with a large enough effect in the main read-out, with a control signal flat, not every such curve was filed as active; further: % of control where 0% means no effect); conditions: HEK293 ACTOne CNG channel cells, membrane potential fluorescence; series mostly up to 22.9 µM
Method in brief: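 ACTOne HEK293 cells carry a modified cAMP-gated CNG channel and express endogenous PDE4; plated 1000 cells/well, compounds up to 22.9 uM final. Membrane-potential dye fluorescence (ex 535/em 590) was read; parental cells received 10 uM forskolin + 100 uM RO 20-1724.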

[8] = target: Dual specificity protein kinase CLK4 (Homo sapiens) (UniProt Q9HAZ1); test: qHTS Assay for Inhibitors of CDC-like Kinase 4 (Kinase-Glo Assay) (AID 1770); conditions: recombinant Clk4, Kinase-Glo ATP depletion luminescence; series mostly up to 66.7 µM; further: nearly all actives have a fitted effect of over 65% in size; further: potency means the concentration at half of the fitted maximal effect
Method in brief: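 Luminescent ATP-depletion read-out (Kinase-Glo) after 4.5 h room-temperature reaction of Clk4 (25 nM final) with RS peptide (100 uM) and ATP (1 uM), pH 7.5 Tris buffer with MgCl2 and DTT.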

[9] = target: Dual specificity protein kinase CLK4 (Homo sapiens) (UniProt Q9HAZ1); test: qHTS Assay for Inhibitors of CDC-like Kinase 4 (ADP-Glo Assay) (AID 1771); conditions: recombinant CLK4, ADP-Glo luminescence; series mostly up to 80 µM; further: nearly all actives have a fitted effect of over 70% in size; further: potency means the concentration at half of the fitted maximal effect
Method in brief: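 Clk4 (25 nM) was incubated 1 hr at room temperature with 100 uM RS repeat peptide and 1 uM ATP in buffer with 2 mM MgCl2, 0.5 mM EGTA, 2.5 mM DTT. ADP formed was quantified by ADP-Glo luminescence.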

[10] = target: Dual specificity protein kinase CLK4 (Homo sapiens) (UniProt Q9HAZ1); test: qHTS Assay for Inhibitors of CDC-like Kinase 4 (ADP-FP Assay) (AID 1795); conditions: Transcreener ADP fluorescence polarization; series mostly up to 50 µM; further: nearly all actives have a fitted effect of over 60% in size; further: potency means the concentration at half of the fitted maximal effect
Method in brief: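 Kinase activity was measured as ADP production using Transcreener orange tracer (4 nM) and ADP antibody (1 ug/mL) fluorescence polarization, with ADP calculated from a calibration curve. The 1 h reaction contained 6.25 nM Clk4, 1 uM ATP and 100 uM RS peptide at pH 7.5 with Mg2+.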

[11] = target: Ubiquitin carboxyl-terminal hydrolase 1 (Homo sapiens) (UniProt O94782); test: Inhibitors of USP1/UAF1: Pilot qHTS (AID 504865); conditions: purified USP1/UAF1, Ub-rhodamine cleavage fluorescence; series mostly up to 54.9 µM;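 further: rhodamine fluorescence freed from ubiquitin-rhodamine substrate followed over time; top concentration of the series differs between compounds; on the % scale 0 is the no-effect control and ±100 the full control effect; nearly all actives have a fitted effect of over 35% in size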
Method in brief: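 Deubiquitinase activity followed as kinetic rhodamine fluorescence release from 150 nM Ub-Rho. 1 nM USP1/UAF1 with compound, after 15 min room-temperature preincubation, in HEPES pH 7.8 buffer containing TCEP, EDTA, BSA and Tween-20.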

[12] = Primary qHTS for small molecule stabilizers of the endoplasmic reticulum resident proteome: Secreted ER Calcium Modulated Protein (SERCaMP) assay (AID 1508630); conditions: SH-SY5Y GLuc-SERCaMP (Gaussia luciferase released on ER calcium loss) secretion, thapsigargin, luminescence; series mostly up to 38.4 µM; further: on the % scale 0 is the no-effect control and ±100 the full control effect
Method in brief: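 GLuc-SERCaMP-expressing SH-SY5Y cells, pretreated 16 h with compound, are challenged with thapsigargin to empty ER calcium stores; after 4 h, coelenterazine is added directly to the medium and luminescence is imaged.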

[13] = target: Cytochrome P450 1A2 (Homo sapiens) (UniProt P05177); test: p450-cyp1a2 (AID 410; calls by dose curve; further: potency means the concentration at half of the fitted maximal effect); conditions: recombinant CYP1A2, luciferin-ME demethylation, luminescence; series mostly up to 57 µM
Method in brief: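 Human CYP1A2 (20nM) demethylated Luciferin-ME at its Km (100uM) in 100mM KPO4. After 10 min compound preincubation, NADPH regeneration ran the reaction 60 min at room temperature. Luciferin was read by luminescence, normalized to 57 uM furafylline.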

[14] = NFAT Signaling Pathway (AID 444; active means well fitted curve in either direction with a large enough effect, not every such curve was filed as active); conditions: Jurkat NFAT-bla M1, carbachol, beta-lactamase ratio, 5 h; at 7.69 µM (top of the series) unless noted
Method in brief: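 Jurkat cells carrying an NFAT-driven β-lactamase reporter and co-transfected muscarinic M1 receptor were treated with compound plus carbachol (1 uM final, an EC50 level) for 5 h at 37 °C. CCF4 loading followed for 1 h at RT; 460/530 nm ratio gave %activity.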

[15] = qHTS Assay for Identification of Small Molecule Agonists for Hypoxia Response Element Signaling Pathway (AID 914; active means well fitted activation curve with a large enough effect in the signal ratio, with a control signal flat, not every such curve was filed as active; the % refers to the signal ratio; further: potency means the concentration at half of the fitted maximal effect; on activation: % of control where 0% means no effect); conditions: ME-180 HRE-bla reporter, beta-lactamase ratio, CoCl2, 17 h; activation: active compounds read high
Method in brief: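 ME-180 cells carrying an HRE-driven beta-lactamase reporter were treated with compounds in a titration series plus an EC50 level of CoCl2 for 17 h at 37 degrees Celsius; CCF4 readout as the 460nm/530nm ratio gave AC50 values.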

[16] = target: Cytochrome P450 3A4 (Homo sapiens) (UniProt P08684); test: qHTS Assay for Activators of Cytochrome P450 3A4 (AID 885); conditions: recombinant CYP3A4, Luciferin-PPXE luminescence, 60 min; series mostly up to 57.1 µM; further: nearly all actives have a fitted effect of over 65% in size
Method in brief: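 20nM CYP3A4 + 25uM Luciferin-PPXE (=KM), 200mM KPO4; cpd 10 min RT; NADPH regen, 60 min RT; stop w/ detection buffer, 20 min; luminescence. Normalized to 57 uM ketoconazole.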

[17] = target: Cytochrome P450 2D6 (Homo sapiens) (UniProt P10635); test: qHTS Assay for Inhibitors and Substrates of Cytochrome P450 2D6 (AID 891); conditions: recombinant CYP2D6, luciferin-ME EGE luminescence; series mostly up to 57.1 µM; further: potency means the concentration at half of the fitted maximal effect; nearly all actives have a fitted effect of over 60% in size
Method in brief: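 Human CYP2D6 (5 nM) with 30 uM Luciferin-ME EGE (at Km) in 100 mM KPO4, compound preincubated 10 min, then NADPH regeneration system for 60 min at room temperature. Luciferin read by luminescence; normalized to 1.43 uM quinidine.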

Sequence of 3',5'-cyclic-AMP phosphodiesterase 4B (Homo sapiens) (Q07343 whole entry, looked up): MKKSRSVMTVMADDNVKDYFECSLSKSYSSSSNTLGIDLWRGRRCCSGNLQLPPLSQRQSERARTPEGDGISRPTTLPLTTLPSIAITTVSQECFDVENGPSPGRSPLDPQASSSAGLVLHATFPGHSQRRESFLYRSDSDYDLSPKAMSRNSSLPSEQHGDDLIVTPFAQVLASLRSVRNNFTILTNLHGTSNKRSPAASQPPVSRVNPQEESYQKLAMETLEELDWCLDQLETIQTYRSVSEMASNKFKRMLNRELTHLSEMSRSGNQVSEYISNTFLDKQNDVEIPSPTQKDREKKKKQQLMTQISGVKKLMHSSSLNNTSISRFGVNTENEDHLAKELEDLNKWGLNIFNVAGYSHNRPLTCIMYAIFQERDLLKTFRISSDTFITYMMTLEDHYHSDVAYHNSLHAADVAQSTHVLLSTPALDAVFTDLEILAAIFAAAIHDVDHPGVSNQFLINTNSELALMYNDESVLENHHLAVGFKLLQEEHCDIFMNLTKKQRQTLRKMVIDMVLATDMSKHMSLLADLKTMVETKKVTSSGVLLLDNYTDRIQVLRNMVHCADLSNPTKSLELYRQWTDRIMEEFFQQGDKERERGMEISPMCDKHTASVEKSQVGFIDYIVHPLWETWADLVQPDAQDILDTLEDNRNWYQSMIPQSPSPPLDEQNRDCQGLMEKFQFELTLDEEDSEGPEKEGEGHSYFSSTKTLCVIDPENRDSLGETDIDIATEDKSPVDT
Sequence of Cytochrome P450 1A2 (Homo sapiens) (P05177 whole entry, looked up): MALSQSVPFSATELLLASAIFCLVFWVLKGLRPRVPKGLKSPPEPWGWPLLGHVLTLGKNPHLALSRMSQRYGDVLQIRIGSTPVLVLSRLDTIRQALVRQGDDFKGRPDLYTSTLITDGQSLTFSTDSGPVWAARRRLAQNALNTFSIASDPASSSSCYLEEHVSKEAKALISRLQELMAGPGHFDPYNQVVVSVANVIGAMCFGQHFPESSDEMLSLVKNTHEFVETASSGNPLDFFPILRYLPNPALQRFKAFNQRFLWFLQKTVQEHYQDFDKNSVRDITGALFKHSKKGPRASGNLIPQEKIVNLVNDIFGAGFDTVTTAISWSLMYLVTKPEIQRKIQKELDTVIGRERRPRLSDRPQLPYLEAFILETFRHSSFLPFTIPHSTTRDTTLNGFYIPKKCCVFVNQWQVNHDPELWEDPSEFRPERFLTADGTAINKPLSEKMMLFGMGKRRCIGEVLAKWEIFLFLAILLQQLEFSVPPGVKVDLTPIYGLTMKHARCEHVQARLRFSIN
Sequence of Ubiquitin carboxyl-terminal hydrolase 1 (Homo sapiens) (O94782 whole entry, looked up): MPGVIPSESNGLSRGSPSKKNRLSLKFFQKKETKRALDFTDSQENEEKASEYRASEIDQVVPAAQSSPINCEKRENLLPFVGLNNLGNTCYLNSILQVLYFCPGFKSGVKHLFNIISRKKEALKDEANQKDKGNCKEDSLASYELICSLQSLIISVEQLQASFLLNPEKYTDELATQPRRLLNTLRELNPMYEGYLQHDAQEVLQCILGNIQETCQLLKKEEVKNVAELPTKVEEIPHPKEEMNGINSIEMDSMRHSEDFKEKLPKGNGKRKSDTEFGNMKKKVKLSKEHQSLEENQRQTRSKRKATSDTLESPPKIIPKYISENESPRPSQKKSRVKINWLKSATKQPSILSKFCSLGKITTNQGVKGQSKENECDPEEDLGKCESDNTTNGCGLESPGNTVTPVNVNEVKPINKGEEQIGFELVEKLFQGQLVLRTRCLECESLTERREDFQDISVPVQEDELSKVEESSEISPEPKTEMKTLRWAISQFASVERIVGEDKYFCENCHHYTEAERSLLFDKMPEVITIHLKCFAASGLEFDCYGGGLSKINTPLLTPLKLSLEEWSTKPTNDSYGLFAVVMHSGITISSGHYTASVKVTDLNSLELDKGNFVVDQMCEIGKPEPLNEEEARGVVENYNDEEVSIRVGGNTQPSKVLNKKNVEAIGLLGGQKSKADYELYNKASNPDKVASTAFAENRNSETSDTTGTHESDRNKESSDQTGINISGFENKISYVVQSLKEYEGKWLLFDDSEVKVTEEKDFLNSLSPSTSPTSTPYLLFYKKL
Sequence of Cytochrome P450 3A4 (Homo sapiens) (P08684 whole entry, looked up): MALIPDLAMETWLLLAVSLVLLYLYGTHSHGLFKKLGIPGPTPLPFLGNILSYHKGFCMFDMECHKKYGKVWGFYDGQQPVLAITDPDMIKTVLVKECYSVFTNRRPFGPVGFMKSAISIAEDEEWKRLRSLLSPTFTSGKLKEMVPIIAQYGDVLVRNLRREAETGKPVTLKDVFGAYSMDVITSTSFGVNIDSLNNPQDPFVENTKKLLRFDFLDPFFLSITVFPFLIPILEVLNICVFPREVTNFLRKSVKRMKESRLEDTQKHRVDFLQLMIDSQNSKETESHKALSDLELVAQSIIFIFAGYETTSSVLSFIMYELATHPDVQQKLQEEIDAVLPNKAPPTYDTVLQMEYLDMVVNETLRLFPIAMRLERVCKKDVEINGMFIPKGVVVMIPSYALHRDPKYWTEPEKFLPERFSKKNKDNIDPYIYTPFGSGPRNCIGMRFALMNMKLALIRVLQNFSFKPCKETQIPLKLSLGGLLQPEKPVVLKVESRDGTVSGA
Sequence of Dual specificity protein kinase CLK4 (Homo sapiens) (Q9HAZ1 whole entry, looked up): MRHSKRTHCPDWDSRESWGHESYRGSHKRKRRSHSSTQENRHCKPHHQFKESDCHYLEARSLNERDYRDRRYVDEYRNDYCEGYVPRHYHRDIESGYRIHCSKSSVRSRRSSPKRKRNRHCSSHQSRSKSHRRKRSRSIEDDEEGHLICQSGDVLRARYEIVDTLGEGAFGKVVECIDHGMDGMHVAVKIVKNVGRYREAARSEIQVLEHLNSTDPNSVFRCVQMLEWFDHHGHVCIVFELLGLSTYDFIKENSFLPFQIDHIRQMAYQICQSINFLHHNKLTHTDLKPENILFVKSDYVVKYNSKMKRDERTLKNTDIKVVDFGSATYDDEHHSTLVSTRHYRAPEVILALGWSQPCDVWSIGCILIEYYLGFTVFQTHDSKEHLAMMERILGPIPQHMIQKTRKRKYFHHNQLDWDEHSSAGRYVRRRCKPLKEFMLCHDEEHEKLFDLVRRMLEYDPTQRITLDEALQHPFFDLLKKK
Sequence of Lysosomal acid glucosylceramidase (Homo sapiens) (P04062 whole entry, looked up): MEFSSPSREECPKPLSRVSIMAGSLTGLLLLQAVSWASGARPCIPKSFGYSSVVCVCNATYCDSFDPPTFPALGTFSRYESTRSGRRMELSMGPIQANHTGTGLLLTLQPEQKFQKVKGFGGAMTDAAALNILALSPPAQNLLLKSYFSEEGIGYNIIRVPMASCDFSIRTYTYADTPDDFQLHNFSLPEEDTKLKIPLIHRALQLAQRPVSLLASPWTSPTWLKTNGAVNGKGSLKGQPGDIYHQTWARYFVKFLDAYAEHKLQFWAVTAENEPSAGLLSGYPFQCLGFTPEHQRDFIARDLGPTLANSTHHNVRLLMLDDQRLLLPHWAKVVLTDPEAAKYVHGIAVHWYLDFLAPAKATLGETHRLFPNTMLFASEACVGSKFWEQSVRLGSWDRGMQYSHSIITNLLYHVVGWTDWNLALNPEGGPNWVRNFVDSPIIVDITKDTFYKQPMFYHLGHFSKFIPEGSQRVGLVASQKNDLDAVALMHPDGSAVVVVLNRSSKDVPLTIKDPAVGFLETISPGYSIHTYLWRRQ
Sequence of Glucocorticoid receptor (Homo sapiens) (P04150 whole entry, looked up, the tested form may be a part): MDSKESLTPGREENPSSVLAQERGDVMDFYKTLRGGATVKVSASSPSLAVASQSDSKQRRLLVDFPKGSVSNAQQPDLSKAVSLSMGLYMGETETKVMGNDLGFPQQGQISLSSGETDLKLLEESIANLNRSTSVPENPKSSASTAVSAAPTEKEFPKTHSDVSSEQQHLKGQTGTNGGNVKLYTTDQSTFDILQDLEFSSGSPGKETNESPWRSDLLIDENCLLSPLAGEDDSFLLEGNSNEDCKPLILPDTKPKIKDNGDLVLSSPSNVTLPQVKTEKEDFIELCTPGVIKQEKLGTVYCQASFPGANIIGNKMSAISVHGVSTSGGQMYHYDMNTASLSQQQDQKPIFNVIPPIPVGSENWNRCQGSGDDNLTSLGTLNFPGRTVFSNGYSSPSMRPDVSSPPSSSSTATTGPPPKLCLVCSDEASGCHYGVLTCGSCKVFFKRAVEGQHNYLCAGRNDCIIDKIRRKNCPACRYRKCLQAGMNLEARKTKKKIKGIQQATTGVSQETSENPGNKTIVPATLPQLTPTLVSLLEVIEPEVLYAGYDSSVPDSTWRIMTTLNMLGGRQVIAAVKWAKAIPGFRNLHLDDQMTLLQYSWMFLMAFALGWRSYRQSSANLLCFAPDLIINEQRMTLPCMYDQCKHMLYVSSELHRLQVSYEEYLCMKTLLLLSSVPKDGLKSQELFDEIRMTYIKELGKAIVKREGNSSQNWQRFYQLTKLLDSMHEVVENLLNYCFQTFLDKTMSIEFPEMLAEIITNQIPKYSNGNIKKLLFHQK
Sequence of Cytochrome P450 2D6 (Homo sapiens) (P10635 whole entry, looked up): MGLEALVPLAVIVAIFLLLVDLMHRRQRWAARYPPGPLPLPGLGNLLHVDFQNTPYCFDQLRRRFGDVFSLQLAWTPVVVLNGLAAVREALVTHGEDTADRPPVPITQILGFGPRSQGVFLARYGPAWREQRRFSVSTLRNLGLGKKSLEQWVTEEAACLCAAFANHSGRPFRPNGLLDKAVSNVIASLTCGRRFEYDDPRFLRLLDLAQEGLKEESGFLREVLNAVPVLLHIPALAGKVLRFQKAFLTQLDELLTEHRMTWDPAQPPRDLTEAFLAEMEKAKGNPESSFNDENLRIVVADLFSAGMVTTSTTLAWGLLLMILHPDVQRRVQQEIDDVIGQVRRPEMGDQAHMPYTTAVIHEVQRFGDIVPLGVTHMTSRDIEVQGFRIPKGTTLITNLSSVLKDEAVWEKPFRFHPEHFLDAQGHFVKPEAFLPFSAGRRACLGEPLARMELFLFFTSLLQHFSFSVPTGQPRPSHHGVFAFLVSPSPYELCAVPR

COc1ccc(-c2nc3cnc(N(C)C)nc3n(C3CC3)c2=O)cc1
inactive: Potency [1] > 11.4 µM | activity change, negative = inhibition [2] -0.159% | activity, negative = inhibition [3] 24.2% | Potency [4] > 9.22 µM | Potency [5] > 46 µM | Potency [6] | Potency [7] | Potency [8] | Potency [9] | Potency [10] | Potency [11] | outcome [12]

COc1ccc(-c2nc3cnc(N4CCOCC4)nc3n(CCc3ccccc3)c2=O)cc1
inactive: Potency [1] > 11.4 µM | Potency [4] > 9.22 µM | Potency [5] > 46 µM | Potency [6] | Potency [7] | Potency [8] | Potency [9] | Potency [10] | Potency [11] | outcome [12]
active: Potency [13] 10 µM | activity change, negative = inhibition [14] 119% [activator] | activity, negative = inhibition [3] 92.5% [activator] | Potency [15] 1.26 µM

COc1ccccc1CNc1cc(-c2ccc(C(=O)N(C)C)cc2)ncn1
active: Potency [13] 7.94 µM | Potency [8] 7.08 µM | Potency [9] 7.08 µM | Potency [10] 11.2 µM
inactive: Potency [1] > 11.4 µM | activity change, negative = inhibition [14] 8.83% | Potency [4] > 46 µM | Potency [5] > 46 µM | Potency [6] | Potency [16] | activation [15] 6.06% | Potency [11] | outcome [12]

c1cn(-c2ccnc(-c3ccc4c(c3)OCO4)n2)cn1
inactive: Potency [1] > 11.4 µM | activity change, negative = inhibition [14] 17.8% | activity, negative = inhibition [3] 5.91% | Potency [4] > 46 µM | Potency [5] > 46 µM | Potency [6] | Potency [7] | Potency [16] | Potency [11] | outcome [12]
active: Potency [13] 0.0251 µM | Potency [17] 3.16 µM | Potency [8] 2.51 µM | Potency [9] 2.24 µM | Potency [10] 3.98 µM

O=c1c(-c2cccs2)nc2cnc(Oc3ccccc3)nc2n1Cc1cccs1
inactive: Potency [1] > 11.4 µM | activity change, negative = inhibition [2] -14% | activity change, negative = inhibition [14] 1.21% | activity, negative = inhibition [3] 1.3% | Potency [4] > 9.22 µM | Potency [6] | Potency [7] | Potency [16] | activation [15] 9.14% | Potency [8] | Potency [9] | Potency [10] | outcome [12]

Cn1c(=O)c(CCc2ccccc2)nc2cnc(Nc3ccccc3)nc21
active: Potency [13] 1.26 µM
inactive: Potency [1] > 11.4 µM | activity change, negative = inhibition [14] 1.9% | activity, negative = inhibition [3] -11.6% | Potency [5] > 46 µM | Potency [6] | Potency [16] | Potency [8] | Potency [9] | Potency [10] | Potency [11] | outcome [12]

Cc1noc(C)c1-c1ccc2ncnc(Nc3ccccc3)c2c1
active: Potency [8] 6.31 µM | Potency [9] 7.94 µM | Potency [10] 10 µM
inactive: Potency [1] > 11.4 µM | activity change, negative = inhibition [2] -6.37% | Potency [4] > 46 µM | Potency [5] > 46 µM | Potency [6] | Potency [7] | Potency [11] | outcome [12]
